The campaign covered roughly 370,000 compounds. About 2,600 (0.7%) were called active. Only a selection was taken, and actives are over-represented in it overall. Unmarked numbers belong to inactive results.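 The calls were made as follows: active = inhibition above a per-plate cutoff, mean inhibition of test wells between control levels plus 3 SD (cut at about 38% in these data); inactive = the rest.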
Target: COUP transcription factor 2 (Homo sapiens) (UniProt P24468)
Assay: NR2F2 transcriptional activity inhibitors, primary screen, cell-based, luciferase reporter, HEK293T, luminescence (AID 686940);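 also: cells cotransfected with COUP-TFII expression vector driving the NGFI-A reporter; 0% = median of COUP-TF2 test wells and 100% = reporter-only cells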
Conditions: HEK293T NGFI-A luciferase reporter, at 8.6 µM, hits give high values

Chain of COUP transcription factor 2 (Homo sapiens) (P24468 whole entry, looked up): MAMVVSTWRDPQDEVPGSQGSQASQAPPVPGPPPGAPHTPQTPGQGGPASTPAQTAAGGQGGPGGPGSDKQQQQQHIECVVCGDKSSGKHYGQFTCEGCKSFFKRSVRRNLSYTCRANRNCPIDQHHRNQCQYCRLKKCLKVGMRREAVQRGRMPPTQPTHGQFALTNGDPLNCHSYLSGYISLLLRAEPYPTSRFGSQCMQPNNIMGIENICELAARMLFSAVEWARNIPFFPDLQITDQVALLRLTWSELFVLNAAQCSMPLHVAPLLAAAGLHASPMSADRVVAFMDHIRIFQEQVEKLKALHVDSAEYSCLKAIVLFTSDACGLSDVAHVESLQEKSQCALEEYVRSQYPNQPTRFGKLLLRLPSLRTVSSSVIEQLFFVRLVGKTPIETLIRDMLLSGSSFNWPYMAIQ

Structure (SMILES)	inhibition
CCCOc1ccc(Oc2c(Cl)cnn(Cc3cccc4ccccc34)c2=O)cc1	3.48%
CCOC(=O)C1=C(c2ccc(OC)cc2)C(=O)c2ccccc2C1=O	74.4% (active)
N[C@@H](Cc1ccccc1)C(=O)N1CCC[C@@H]1C(=O)N1CCC2CCN(S(=O)(=O)c3ccccc3)CC21 (some centres not stated)	2.4%
Cc1nc(C(=O)NCc2ccccc2)sc1C1(C)CC(c2cccnc2)=NO1 (configuration not stated)	37.6% (active)
O=C(CSc1nc2ccccc2s1)N=Nc1c(O)[nH]c2ccccc12	8.58%
Cc1ccc(S(=O)(=O)N2CCC3(CC2)OCCO3)c(C)c1	0.83%
Cc1ccc(S(=O)(=O)N2CCCCC2)cc1C(=O)N(C)CC(=O)Nc1cccc(F)c1	-3.43%
Cc1ccc(NC(=O)CN(C)CC(=O)Nc2cccc(F)c2)cc1[N+](=O)[O-]	58.8% (active)
CN(C(=O)c1cccc(NC(=O)Cc2cccc([N+](=O)[O-])c2)c1)C1CCCCC1	38.2% (active)
CC[C@@H](CCC(=O)N(c1ccccc1)c1ccccc1)C1CC1	15.5%
COc1ccc(C2CC=C(C(=O)O)C(c3ccccc3F)N2S(=O)(=O)c2ccc(C)cc2)cc1OC (configuration not stated)	13%
Cc1ccccc1OCC(=O)Nc1ccc(N2CCN(C(=O)C(C)C)CC2)c(Cl)c1	40.9% (active)
Fc1ccc(COc2cccc(-c3n[nH]c(=S)o3)c2)cc1	-3.8%
C[C@@H]1C[C@@H]2O[C@H]2/C=C\C=C\C(=O)Cc2c(Cl)c(O)cc(O)c2C(=O)O1	61.7% (active)
Cc1ccc(C(=O)C2CCN(CC(=O)NCCC(C)C)CC2)cc1	6.65%
Cc1nn(C(C)C(=O)NCCC2=CCCCC2)c(=O)c2nn(-c3ccccc3)c(C)c12 (configuration not stated)	-2%
O=C(CCc1ccccc1)NCCc1cccs1	-20.7%
Cc1ccccc1CN1CCCCC(NC(=O)Nc2ccccc2F)C1=O (configuration not stated)	17.2%
CCc1ccc(-c2nc(SCC(=O)NC3CCCC3)n[nH]2)cc1	53.3% (active)

Structure (SMILES)	inhibition
COC(=O)[C@]12C[C@H](CC(=O)NCc3cccs3)C(=O)N(CCc3ccc(OC)c(OC)c3)C1=C[C@H](C(C)C)O[C@@H]2C1CC1	17.9%
Cn1nccc1C(=O)NC1CCCc2c1cnn2-c1ccc(F)cc1F (configuration not stated)	60.9% (active)
O=C(NC1CCC1)c1ccc(C#Cc2cccc(F)c2)c[n+]1[O-]	0.7%
Cc1ccc(-n2c(SCC(=O)Nc3cccc4ccccc34)nnc2-c2ccccn2)cc1	14.2%
COc1cccc(-c2cc3nc(NCc4ccccc4OC)n(C)c(=O)c3s2)c1	-9.04%
CCCOC1CCCN(C(=O)c2cc(COc3cncc(Cl)c3)on2)C1 (configuration not stated)	-19.1%
CCc1cc2c(NC3CCCC3)ncnc2s1	39.9% (active)
Cc1ccc(CSc2nnc(SCC(=O)NN=Cc3cc(Br)ccc3F)s2)cc1	-3.85%
Cc1cc(C)cc(NC(=O)N2CCC(N(C)CCC(C)C)CC2)c1	1.48%
O=C(NC1CCC1)c1ccc(C#CC2CC2)cn1	-23.3%
COc1ccc(-c2csc3ncnc(N4CCN(S(=O)(=O)c5cccc(F)c5)CC4)c23)cc1	-7.61%
O=C(Nc1ccc(Br)cc1)OCCN1C(=O)CCC12CCC(c1ccccc1)CC2 (configuration not stated)	-11.1%
CN(C(=O)c1cccc(NC(=O)Cc2cccc(NC(=O)C3CCCN(C(=O)C4CC4)C3)c2)c1)C1CCC1 (configuration not stated)	2.2%
CC(C)(C)c1ccc(C(=O)Nc2cc(Cl)c(Br)cc2C(=O)O)cc1	7.25%
Cc1nc(-c2ccc(Cl)cc2)sc1C1(C)CC(c2ccccc2F)=NO1 (configuration not stated)	-23.8%
CN[C@H]1C[C@H]2c3cc(N4CCOCC4)ccc3CCN2C[C@H]1[C@H](C)O	-0.62%
CC(C)C(C#CC1CC1)N(Cc1ccc2c(c1)OCO2)C(N)=NC(=O)/C=C/c1cccc(C(F)(F)F)c1 (configuration not stated)	-0.2%
CCc1cc2c(NC(Cc3ccccc3)C(=O)O)ncnc2s1 (configuration not stated)	-1.84%
COc1ccc(NC(=O)C2Cc3c(-c4ccc(Cl)cc4)ccnc3O2)cc1 (configuration not stated)	5.98%

Structure (SMILES)	inhibition
COc1ccc(/C=C2\CC3(OC(C)=O)CCCN2C3)cc1 (configuration not stated)	-13.1%
COc1cccc(CNC(=O)C2CCCN(c3nc4ccccc4o3)C2)c1OC (configuration not stated)	-7.71%
CCOc1ccc(NS(=O)(=O)c2ccc(Cl)c(C(=O)N(C)Cc3cccnc3)c2)cc1	-10.5%
Cc1cc(C(=O)CSc2nc(N)cc(=O)[nH]2)c(C)n1-c1cccc(F)c1	27.2%
Cc1ccc(Cn2cc(COC(=O)N(C)Cc3ccccc3)nn2)cc1	4.98%
C[C@@H]1CN([C@@H](C)CO)C(=O)c2cccc(NC(=O)Nc3cccc4ccccc34)c2O[C@H]1CN(C)S(=O)(=O)c1ccccc1F	11.9%
COc1ccc(S(=O)(=O)Nc2ccc3oc(C)c(C(C)=O)c3c2)cc1	42.4% (active)
O=C(c1cc(C(=O)N2CCN(c3ccc(F)cc3)CC2)cc([N+](=O)[O-])c1)N1CCN(c2ccc(F)cc2)CC1	58.1% (active)
O=C(CSc1nc2ccccc2nc1N1CCCCC1)N1CCN(S(=O)(=O)c2cccc([N+](=O)[O-])c2)CC1	-2.12%
CC(=O)Nc1ccc(NC(=O)C2CCCN(S(=O)(=O)c3ccc(Cl)cc3)C2)cc1 (configuration not stated)	-3.16%
CCCCNC(=O)C[C@H]1C(=O)N(Cc2ccc(OC)cc2)C2=CCCC[C@@]21C(=O)OCC	7.45%
CCCCN1CCN(C(=O)c2ccc3c(c2)NC(=O)C(C)(C)O3)CC1	-23.3%
Cc1ccc(Cn2cc(CN3[C@@H](CC(C)C)COc4ccc(Cl)cc4S3(=O)=O)nn2)cc1	-4.67%
Cc1cccc(C(=O)Nc2c(-c3ccc(F)cc3)nc3ncccn23)c1	-5.63%
CC(c1c[nH]c2ccccc12)c1c(-c2ccccc2)n(C)c2ccccc12 (configuration not stated)	0.69%
O=C(NCc1ccc(Cl)cc1)C1CCN(S(=O)(=O)c2cccs2)CC1	5.16%
C#Cc1ccc(NC(=O)C2(C)CCN2C(=O)Cc2ccc(-c3ccccc3)cc2)cc1 (configuration not stated)	66.9% (active)
COc1ccc(N2CCN(CCNS(=O)(=O)c3ccc([N+](=O)[O-])cc3)CC2)cc1	15.2%
CCC(=O)Nc1ccc2c(c1)C(=O)N(C)[C@H]1CC[C@H](CC(=O)NCCOC)O[C@@H]1CO2	13.3%

From PubChem BioAssay AID686940 (The Scripps Research Institute Molecular Screening Center, 2013)
